Several values for one entry are separate records, joined by “and”; a condition that tells them apart may be missing. Equal entries are not always repeated. A structure can be active in one record and inactive in another. Activity calls are given as the source filed them. The calls were made as follows: active = hit-call score of the fitted dose curve at least 0.9, where 1 is the maximum; inactive = score below 0.9.
Test: ATG_NF_kB_CIS: Attagene CIS-FACTORIAL HepG2 Assay for human Nuclear Factor Kappa B (NF-kB) (AID 2282991)
Conditions: HepG2 Attagene cis-factorial NF-kB reporter mRNA; actives raise or lower the signal
Protocol: ATG_CIS is a cell-based, multiplexed-readout assay that uses HepG2, a human liver cell line, with measurements taken at 24 hours after chemical dosing in a 24-well plate.ATG_NF_kB_CIS is one of 52 assay component(s) measured or calculated from the ATG_CIS assay. It is designed to make measurements of mRNA induction, a form of inducible reporter, as detected with fluorescence intensity signals by Reverse transcription polymerase chain reaction (RT-PCR) and Capillary electrophoresis technology.Data from the assay component ATG_NF_kB_CIS was analyzed into 1 assay endpoint. This assay endpoint, ATG_NF_kB_CIS, was analyzed with bidirectional fitting relative to DMSO as the negative control and baseline of activity. Using a type of inducible reporter, measures of mRNA for gain or loss-of-signal activity can be used to understand the reporter gene at the transcription factor-level as they relate to the gene NFKB1. Furthermore, this assay endpoint can be referred to as a primary readout, because this assay has produced multiple assay endpoints where this one serves a reporter gene function. To generalize the intended target to other relatable targets, this assay endpoint is annotated to the dna binding intended target family, where the subfamily is NF-kappa B.
Human liver HepG2 cells are transiently transfected with multiple reporter transcription units (MRTUs) in 6-well plates using FuGene 6 reagent (Roche; 3 ml FuGene/1 mg DNA). The MRTU constructs are regulated by a cis-regulating element (promoter). […] A major difference between the CIS and TRANS system is that in CIS activities of endogenous TFs are measured, whereas the TRANS assay evaluates changes in activities of exogenous, chimeric NR-Gal4 proteins. […] At the end of 24 hour incubation, total RNA was isolated using TriZol reagent (Invitrogen). The isolated RNA is then reverse-transcribed using oligo(dT) primer and Mo-MLV reverse transcriptase (Invitrogen) with DNAse I (Ambion) treatment for 30 min. The one-tenth of the produced cDNA was amplified by PCR using Taq DNA polymerase (Invitrogen) and two reporter sequence-specific primers. The PCR products were fluorescently labeled by primer extension with 6-arboxyfluorescein (6-FAM) 5'-labeled reporter sequence-specific primer (2 min at 95 C, 20 s at 68 C and 10 min at 72 C) and these products were digested with 5U of HpaI (New England Biolabs) for 2h at 37 C. The fragments were purified using Qiaquick PCR columns (Qiagen), analyzed on an ABI 3130xL genetic analyzer (Applied Biosystems) with peak positions identified by using a set of X-rhodamine (ROX)-labeled MapMarker1000 molecular weight standards (BioVentures). The raw capillary electrophoresis data was processed using Attagraph software (Attagene).

SMILES | outcome | AC50
O=C(CC(=O)C(F)(F)C(F)(F)C(F)(F)F)c1cccs1 | inactive | –
COC(O)c1ccccc1 (stereo not given) | inactive | –
CCOC=O | inactive | –
CCCCC(CC)C(=O)OCCOCCOCCOCCOC(=O)C(CC)CCCC (stereo not given) | inactive | –
C[C@]12CC[C@@H]3c4ccc(O)cc4CC[C@H]3[C@@H]1C[C@@H](O)[C@@H]2O | inactive | –
O=S(=O)(O)c1ccc2cc(O)ccc2c1 | inactive | –
c1cnc2c(c1)ccc1cccnc12 | inactive | 100 µM (active)
O=C1c2ccccc2C(=O)c2c(O)c(O)cc(O)c21 | – | 32.4 µM (active)
Cc1ccc(C(=O)c2ccccc2)cc1 | inactive | –
CC(C)[C@@H]1CC[C@@H](C)C[C@H]1O | inactive | –
Cc1cc(=O)oc2cc(O)ccc12 | inactive | –
O=C1c2ccc(O)c(O)c2C(=O)c2c(O)ccc(O)c21 | – | 31.1 µM (active)
Clc1ccc2c(Cl)ccnc2c1 | inactive | –
CC1CCC(C(=O)O)CC1 (stereo not given) | inactive | –
FC(F)(F)C1(F)C(F)(F)C(F)(F)C(F)(F)C(F)(C(F)(F)F)C1(F)F (stereo not given) | inactive | –
O=CC(F)(F)C(F)(F)C(F)(F)C(F)F | inactive | –
O=C(C=C(O)C(F)(F)F)C(F)(F)F | inactive | –
O=C(NO)c1ccccc1 | – | 22 µM (active) [middle of 4 runs]
CCCCCCCCCCCCCCCCCC[N+](C)(C)Cc1ccccc1 | inactive | –
Brc1cc(Br)c(Oc2c(Br)cc(Br)c(Br)c2Br)cc1Br | inactive | –

SMILES | outcome | AC50
OCC1CCC(CO)CC1 (stereo not given) | inactive | –
OCC(CO)(CBr)CBr | inactive | –
COc1cccc(O)c1 | inactive | –
CCc1cccc(CC)c1NC(=O)C(=O)O | inactive | –
CN(C)c1ccc(C(=C2C=CC(=[N+](C)C)C=C2)c2ccccc2)cc1 | – | 933 nM (active) and 1.85 µM (active)
COC1=CC(=O)C[C@@H](C)[C@]12Oc1c(Cl)c(OC)cc(OC)c1C2=O | – | 25.6 µM (active)
FC(F)(F)C1(F)C(F)(F)C(F)(F)C(F)(F)C1(F)F | inactive | –
CCCCCCCCCCCCCCC | inactive | –
CCCCC=O | inactive | –
C=Cc1ccc(O)c(OC)c1 | inactive | –
Cc1cc(Cc2cc(C)cc(C(C)(C)C)c2O)c(O)c(C(C)(C)C)c1 | inactive | –
CC=O | inactive | –
Clc1ccc(Nc2nnc(Cc3ccncc3)c3ccccc23)cc1 | inactive | –
c1ccc2c(c1)CCC2 | inactive | –
C=CC(=O)OCCC(F)(F)C(F)(F)C(F)(F)C(F)(F)C(F)(F)C(F)(F)C(F)(F)C(F)(F)F | inactive | –
C=CC(=O)OCCN(CC)CC | inactive | –
FC1(F)C=CC(F)(F)C1(F)F | inactive | –
CCCC=O | inactive | –
CCCCCCC(C)(C)C(=O)O | inactive | –

From PubChem BioAssay (EPA / NIEHS)
